The record followed here is PubChem BioAssay (NCATS).

Where “and” joins values, the source holds several entries; their conditions need not be identical. Identical values can stand only once. Unmarked numbers belong to inactive results. Results filed as inconclusive are left out. Calls of active or inactive are those of the source. Unless noted, the call rests on the fitted dose curve; in most records, active means well fitted curve in the direction sought with a large enough effect; inconclusive means small, poorly fitted or top-dose-only effect, or another doubt; inactive means no such curve, though single readings can be large; an effect the other way counts as inactive or inconclusive.

Assay [1] in a line: P-glycoprotein substrates identified in KB-8-5-11 adenocarcinoma cell line, qHTS therapeutic library screen (AID 1346987). Further: nearly all actives have a fitted effect of over 65% in size. Further: potency means the concentration at half of the fitted maximal effect. The procedure, abridged:
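Luminescence from CellTiter-Glo, read 5 min after addition, quantified survival of KB-8-5-11 (P-gp-overexpressing) cells exposed to compounds for 72 h. AC50 was derived from concentration-response curves.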

Assay [2] in a line: Natriuretic polypeptide receptor (hNpr1) antagonism - Pilot counterscreen GloSensor control cell line (AID 1347045; calls by dose curve; further: series mostly up to about 38 µM). An outline of the steps:
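Cells were first seeded and incubated overnight at 37C, then loaded with 2% GloSensor substrate for 2 h. Compounds were added for 30 min at room temperature, followed by a baseline read, 50 uM SNP and a final read after 20 min.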

The target of assay [3] is Atrial natriuretic peptide receptor 1 (Homo sapiens) (UniProt P16066). Kind of assay: Natriuretic polypeptide receptor (hNpr1) antagonism - Pilot screen (AID 1347049; calls by dose curve;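 further: HEK293 cells with hNpr1 and GloSensor cGMP luciferase stimulated by 0.1 nM hNppA; agonist-evoked cGMP luminescence read 20 min after hNppA addition; series mostly up to about 58 µM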). An outline of the steps: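 Cells expressing receptor plus cGMP biosensor are seeded and incubated overnight at 37C, then loaded with GloSensor reagent (2% final) at room temperature for 2 h. Library compounds go on for 30 min. A pre-read precedes agonist (hNppA, 0.1 nM final) and a 20-min readout.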

For assay [4], the target named is Atrial natriuretic peptide receptor 2 (Homo sapiens) (UniProt P20594). Kind of assay: Natriuretic polypeptide receptor (hNpr2) antagonism - Pilot subtype selectivity assay (AID 1347050; calls by dose curve). The procedure, abridged: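 Read-out: GloSensor luminescence (CCD imager), baseline vs post-stimulation. HEK293 cells expressing hNpr2; compounds pre-incubated 30-50 min at ambient temperature; hNppC 1 nM final, 20 min.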

The target of assay [5] is Parathyroid hormone/parathyroid hormone-related peptide receptor (Homo sapiens) (UniProt Q03431). Kind of assay: qHTS for PTHR1 Agonists: Optimization Screen against the NCGC LOPAC library (AID 1347079).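 Further: GloSensor cAMP luminescence in HEK-293 GP2 cells expressing human PTHR1 with IBMX.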 The procedure, abridged: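 HEK-293 GP2 cells, PTHR1 + GloSensor cAMP; 3000 cells/well, o/n. Luciferin + IBMX 0.5mM each (stock), 1 hr 37C. Cpd titration, 1 hr 37C. Lum after 15 min RT. Ctrl M-PTH(1-15) top 10uM.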

Assay [6] in a line: NS1 protein of Zika virus - qHTS assay to identify small molecule inhibitors in human HEK 293 cells (AID 1347053). Further: series mostly up to about 46 µM; nearly all actives have a fitted effect of over 55% in size. An outline of the steps: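 In this cell-based screen, HEK 293 cultures received compound for one hour before Zika MR766 at MOI = 0.5. NS1 was quantified 24 hours later by TR-FRET, normalized to virus-free wells and infected wells.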
Assay [7] concerns the target T1, Tyrosine-protein phosphatase non-receptor type substrate 1 (Homo sapiens) + Leukocyte surface antigen CD47 (Homo sapiens) (UniProt P78324+Q08722). Put plainly: CD47-SIRPalpha protein protein interaction - LANCE assay qHTS validation (AID 1347057; active means well fitted curve in the direction sought with a large enough effect in the signal ratio, with a control signal flat, not every such curve was filed as active; the % refers to the signal ratio; further: series mostly up to about 38 µM). The procedure, abridged:
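Inhibition of soluble CD47/SIRPalpha ectodomain association by titrated compounds, measured as 665/615 nm time-resolved FRET ratio after sequential 30 min room-temperature incubations.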

Assay [8] has as its target T1, Tyrosine-protein phosphatase non-receptor type substrate 1 (Homo sapiens) + Leukocyte surface antigen CD47 (Homo sapiens). Put plainly: CD47-SIRPalpha protein protein interaction - HTRF assay qHTS validation (AID 1347058; active means well fitted curve in the direction sought with a large enough effect in the signal ratio, not every such curve was filed as active; the % refers to the signal ratio; further: series mostly up to about 38 µM). An outline of the steps:
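Soluble extracellular domains (6His-CD47, Avi-tag-biotinylated SIRPalpha) in PBS pH 7.4 with 0.05% IGEPAL CA-630. Compounds were preincubated 30 min at RT with CD47 and anti-His-Eu, then SIRPalpha and SAV-XL665 were added. TR-FRET 665/615 ratio.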

For assay [9] the target is unchanged. Kind of assay: CD47-SIRPalpha protein protein interaction - Alpha assay qHTS validation (AID 1347059).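 Further: bead proximity luminescence from CD47 binding SIRPalpha after compound preincubation with SIRPalpha.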 An outline of the steps:
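In PBS (pH 7.4) with 0.05% IGEPAL CA-630, compound is preincubated with biotin-Avi-SIRPalpha ectodomain before His-CD47 ectodomain and affinity beads are added. Light-protected room-temperature incubations; AlphaScreen readout.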

A short description of assay [10]: qHTS of pediatric cancer cell lines to identify multiple opportunities for drug repurposing: Primary screen for TC32 cells (AID 1347089). Further: nearly all actives have a fitted effect of over 60% in size. The procedure, abridged: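 Luminescent CellTiter-Glo read-out of metabolically active TC32 cells after 48 h compound exposure. Primary: MIPE 11-point, 0.78 nM–46 µM; NPC 8-point, 0.59 nM–46 µM. Confirmatory: 11-point dilutions.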

Assay [11] in a line: qHTS of pediatric cancer cell lines to identify multiple opportunities for drug repurposing: Primary screen for DAOY cells (AID 1347090). Further: series mostly up to about 46 µM; nearly all actives have a fitted effect of over 55% in size. The procedure, abridged: (§1)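 Eight- or eleven-point concentration series, 48 h treatment at 37 degrees C in growth media; readout CellTiter-Glo luminescence. Potency and efficacy were taken from the concentration-response curves.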
Assay [12] in a line: qHTS of pediatric cancer cell lines to identify multiple opportunities for drug repurposing: Primary screen for SJ-GBM2 cells (AID 1347091). The procedure, abridged: as §1
The nature of assay [13]: qHTS of pediatric cancer cell lines to identify multiple opportunities for drug repurposing: Primary screen for A673 cells (AID 1347092). Further: nearly all actives have a fitted effect of over 45% in size. The procedure, abridged:
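A673 cells (500-1,000 cells/well in growth media) were pre-incubated 5 h at 37 degrees C, then exposed to compounds for 48 h. Viability was read as CellTiter-Glo luminescence; concentration-response curves came directly from the primary screen.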

Assay [14] can be described thus: qHTS of pediatric cancer cell lines to identify multiple opportunities for drug repurposing: Primary screen for SK-N-MC cells (AID 1347093). Further: potency means the concentration at half of the fitted maximal effect. An outline of the steps:
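Metabolically active cells were quantified by ATP-dependent luminescence (CellTiter-Glo, 15 min at room temperature) following 48 h treatment. Cells had been plated at 500-1,000 per well and settled for 5 h beforehand.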

Assay [15] can be described thus: qHTS of pediatric cancer cell lines to identify multiple opportunities for drug repurposing: Primary screen for BT-37 cells (AID 1347094). Further: series mostly up to about 57 µM. The procedure, abridged: (§2)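 500-1,000 cells/well; 5 h pre-incubation 37 °C/5% CO2; compound pinned; 48 h; CellTiter-Glo, 15 min RT; luminescence. MIPE 11-pt from 0.78 nM, NPC 8-pt from 0.59 nM final. Bortezomib 2.3 µM final as positive control.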

Assay [16] in a line: qHTS of pediatric cancer cell lines to identify multiple opportunities for drug repurposing: Primary screen for NB-EBc1 cells (AID 1347095). An outline of the steps: as §2
Assay [17] is described as follows: qHTS of pediatric cancer cell lines to identify multiple opportunities for drug repurposing: Primary screen for U-2 OS cells (AID 1347096). Further: nearly all actives have a fitted effect of over 50% in size. An outline of the steps:
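Cells (500-1,000/well) in growth media were settled 5 h at 37 degrees C, then given compounds for 48 h. Viability was read as CellTiter-Glo luminescence. Primary runs used MIPE at 11 points (0.78 nM-46 µM) and NPC at 8 points (0.59 nM-46 µM); follow-ups used 11 points.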

Assay [18] can be described thus: qHTS of pediatric cancer cell lines to identify multiple opportunities for drug repurposing: Primary screen for Saos-2 cells (AID 1347097). Further: nearly all actives have a fitted effect of over 40% in size. The procedure, abridged:
as §2

A short description of assay [19]: qHTS of pediatric cancer cell lines to identify multiple opportunities for drug repurposing: Primary screen for SK-N-SH cells (AID 1347098).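 Further: DMSO served as neutral control and bortezomib at 2.3 µM as positive control; nearly all actives have a fitted effect of over 65% in size.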 An outline of the steps: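 Cells (500-1,000/well) rested 5 h, then received compounds for 48 h; metabolically active cells were measured by CellTiter-Glo luminescence. Final concentrations spanned up to 46 µM (MIPE, 11-point) or 0.59 nM-46 µM (NPC, 8-point) in primary screens, 11-point in follow-ups.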

The nature of assay [20]: qHTS of pediatric cancer cell lines to identify multiple opportunities for drug repurposing: Primary screen for NB1643 cells (AID 1347099). Further: nearly all actives have a fitted effect of over 50% in size. An outline of the steps:
as §2

Chain of Atrial natriuretic peptide receptor 2 (Homo sapiens) (P20594 whole entry, looked up): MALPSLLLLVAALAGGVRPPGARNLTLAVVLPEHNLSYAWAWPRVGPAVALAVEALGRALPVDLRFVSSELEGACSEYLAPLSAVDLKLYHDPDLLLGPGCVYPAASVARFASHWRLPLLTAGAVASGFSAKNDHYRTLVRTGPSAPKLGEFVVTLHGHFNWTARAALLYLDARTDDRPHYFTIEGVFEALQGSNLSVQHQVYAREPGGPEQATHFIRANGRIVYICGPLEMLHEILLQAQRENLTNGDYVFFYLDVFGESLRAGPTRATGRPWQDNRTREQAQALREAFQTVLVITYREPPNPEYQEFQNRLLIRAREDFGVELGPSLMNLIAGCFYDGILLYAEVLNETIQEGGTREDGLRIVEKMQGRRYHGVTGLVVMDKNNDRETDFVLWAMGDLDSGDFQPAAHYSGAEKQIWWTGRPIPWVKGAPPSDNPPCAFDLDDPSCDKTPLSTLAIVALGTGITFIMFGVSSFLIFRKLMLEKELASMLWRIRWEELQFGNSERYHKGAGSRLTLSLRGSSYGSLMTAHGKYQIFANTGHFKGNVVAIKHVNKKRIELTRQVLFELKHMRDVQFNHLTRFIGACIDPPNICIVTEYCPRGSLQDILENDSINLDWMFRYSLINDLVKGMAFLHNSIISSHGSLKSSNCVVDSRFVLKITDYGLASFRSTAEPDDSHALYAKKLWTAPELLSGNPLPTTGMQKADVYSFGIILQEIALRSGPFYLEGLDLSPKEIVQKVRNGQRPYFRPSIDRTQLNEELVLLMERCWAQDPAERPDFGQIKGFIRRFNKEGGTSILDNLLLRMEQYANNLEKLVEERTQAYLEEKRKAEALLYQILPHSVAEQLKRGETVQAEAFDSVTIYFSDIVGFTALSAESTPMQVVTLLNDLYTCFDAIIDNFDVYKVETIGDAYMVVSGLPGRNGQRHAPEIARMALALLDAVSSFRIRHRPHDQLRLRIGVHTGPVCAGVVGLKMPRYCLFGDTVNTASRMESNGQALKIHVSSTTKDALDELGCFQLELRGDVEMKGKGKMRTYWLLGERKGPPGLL
Chain of Atrial natriuretic peptide receptor 1 (Homo sapiens) (P16066 whole entry, looked up): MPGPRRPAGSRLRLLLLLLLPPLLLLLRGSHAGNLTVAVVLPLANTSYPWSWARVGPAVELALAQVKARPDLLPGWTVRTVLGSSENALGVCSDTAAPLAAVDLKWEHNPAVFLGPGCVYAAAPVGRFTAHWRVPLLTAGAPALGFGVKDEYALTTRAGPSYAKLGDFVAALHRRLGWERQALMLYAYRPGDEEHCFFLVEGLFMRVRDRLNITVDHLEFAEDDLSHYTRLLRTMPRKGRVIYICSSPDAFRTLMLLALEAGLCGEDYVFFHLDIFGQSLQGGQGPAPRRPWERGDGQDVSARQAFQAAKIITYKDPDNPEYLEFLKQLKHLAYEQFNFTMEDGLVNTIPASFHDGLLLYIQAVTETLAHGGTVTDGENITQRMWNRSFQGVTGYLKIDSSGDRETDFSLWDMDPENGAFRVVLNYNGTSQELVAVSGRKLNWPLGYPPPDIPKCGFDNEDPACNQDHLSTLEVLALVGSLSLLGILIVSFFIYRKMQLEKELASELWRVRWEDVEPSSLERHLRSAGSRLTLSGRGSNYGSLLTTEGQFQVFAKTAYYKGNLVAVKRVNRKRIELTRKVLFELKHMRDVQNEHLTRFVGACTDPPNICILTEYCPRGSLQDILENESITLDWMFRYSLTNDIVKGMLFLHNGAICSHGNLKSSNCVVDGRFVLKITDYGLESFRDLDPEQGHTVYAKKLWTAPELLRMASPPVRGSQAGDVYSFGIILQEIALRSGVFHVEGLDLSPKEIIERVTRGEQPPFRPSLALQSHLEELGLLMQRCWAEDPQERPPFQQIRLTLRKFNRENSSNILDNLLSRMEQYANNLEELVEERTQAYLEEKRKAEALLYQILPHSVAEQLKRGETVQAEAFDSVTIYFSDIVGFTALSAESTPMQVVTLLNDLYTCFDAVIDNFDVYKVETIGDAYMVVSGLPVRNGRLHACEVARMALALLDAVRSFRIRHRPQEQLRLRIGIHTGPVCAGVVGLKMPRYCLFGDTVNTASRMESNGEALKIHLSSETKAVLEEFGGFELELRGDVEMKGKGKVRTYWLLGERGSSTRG
Chain of Parathyroid hormone/parathyroid hormone-related peptide receptor (Homo sapiens) (Q03431 whole entry, looked up): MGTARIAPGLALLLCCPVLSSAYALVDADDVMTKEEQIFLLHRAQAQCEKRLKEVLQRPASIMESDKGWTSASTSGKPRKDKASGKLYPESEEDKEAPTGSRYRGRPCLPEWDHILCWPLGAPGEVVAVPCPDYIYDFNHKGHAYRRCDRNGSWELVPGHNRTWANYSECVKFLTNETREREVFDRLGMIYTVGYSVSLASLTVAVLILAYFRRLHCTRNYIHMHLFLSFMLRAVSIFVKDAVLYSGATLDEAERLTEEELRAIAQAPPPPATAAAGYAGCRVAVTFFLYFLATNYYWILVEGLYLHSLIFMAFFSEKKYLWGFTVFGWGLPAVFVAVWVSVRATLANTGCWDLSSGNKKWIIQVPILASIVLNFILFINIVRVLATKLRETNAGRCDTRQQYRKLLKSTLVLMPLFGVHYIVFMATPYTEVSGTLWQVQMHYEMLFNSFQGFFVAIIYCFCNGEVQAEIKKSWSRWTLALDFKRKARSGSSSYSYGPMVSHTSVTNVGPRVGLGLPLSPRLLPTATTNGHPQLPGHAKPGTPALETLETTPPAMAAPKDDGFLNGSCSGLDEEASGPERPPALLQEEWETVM
T1 sequence (P78324 whole entry, looked up, the tested form may be a part): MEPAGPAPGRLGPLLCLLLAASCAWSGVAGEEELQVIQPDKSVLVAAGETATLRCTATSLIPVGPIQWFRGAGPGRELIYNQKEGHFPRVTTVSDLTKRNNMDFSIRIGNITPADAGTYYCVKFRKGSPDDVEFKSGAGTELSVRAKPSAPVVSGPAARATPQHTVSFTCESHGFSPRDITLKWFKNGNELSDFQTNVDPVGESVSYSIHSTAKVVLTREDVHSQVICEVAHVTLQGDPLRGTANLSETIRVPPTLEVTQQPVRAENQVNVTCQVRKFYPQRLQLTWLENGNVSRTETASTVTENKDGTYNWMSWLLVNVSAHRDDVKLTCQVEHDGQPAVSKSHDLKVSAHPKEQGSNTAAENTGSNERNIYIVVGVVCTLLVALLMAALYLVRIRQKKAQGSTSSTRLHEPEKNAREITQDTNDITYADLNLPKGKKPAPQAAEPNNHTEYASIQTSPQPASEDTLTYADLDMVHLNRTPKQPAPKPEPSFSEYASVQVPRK
T1 sequence (Q08722 whole entry, looked up, the tested form may be a part): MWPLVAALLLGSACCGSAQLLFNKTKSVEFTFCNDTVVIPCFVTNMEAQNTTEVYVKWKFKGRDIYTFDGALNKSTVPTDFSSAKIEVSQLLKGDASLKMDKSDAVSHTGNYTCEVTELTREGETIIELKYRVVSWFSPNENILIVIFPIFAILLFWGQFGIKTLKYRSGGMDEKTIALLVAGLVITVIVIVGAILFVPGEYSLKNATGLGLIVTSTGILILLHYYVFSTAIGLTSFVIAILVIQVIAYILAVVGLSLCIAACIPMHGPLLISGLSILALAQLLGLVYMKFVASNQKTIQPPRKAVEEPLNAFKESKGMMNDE

With `CCNC(=O)[C@H]1O[C@@H](n2cnc3c(N)nc(NCCc4ccc(CCC(=O)O)cc4)nc32)[C@H](O)[C@@H]1O`, the Potency entry in [1], in assay [2], in [3], in assay [4] and in assay [5] was “inactive” throughout.

As to `N#C/C(=C\c1ccc(O)c(O)c1)C(=O)NCCCc1ccccc1`, the Potency result in [1], in assay [2], in assay [3], in assay [4] and in assay [5] was “inactive” throughout.

Take `CN1CC(=O)N/C1=N/C(=O)Nc1cccc(Cl)c1`: the Potency result in assay [1], in [2], in assay [3], in [4], in assay [6] and in assay [7] was “inactive” throughout. The Potency result in [9], in assay [5], in assay [10], in assay [11], in assay [12] and in assay [13] was “inactive” throughout. In addition, the Potency result in assay [14], in assay [15], in assay [16], in assay [17], in assay [18] and in assay [19] was “inactive” throughout. The Potency entry in assay [20] is “inactive”. Further, in assay [8], the result was inactive.

As to `CC(=O)[C@]1(O)Cc2c(O)c3c(c(O)c2[C@@H](O[C@H]2C[C@H](N)[C@H](O)[C@H](C)O2)C1)C(=O)c1c(O)cccc1C3=O`, in assay [1], the Potency was 5.17 µM (active) and 4.11 µM (active).

For the compound `O=C(O)[C@H](O)[C@@H](O)[C@H](O)[C@H](O)CO`, in [1], the Potency result is “inactive”.

For `C=CCN1C(=O)C(CC(C)C)NC1=S` (centres undefined), in assay [1], the Potency result was “inactive”.

As for `O=C(O)[C@H](CC(=O)N1C[C@H]2CCCC[C@H]2C1)Cc1ccccc1`, in assay [1], the Potency entry was “inactive”.

For the compound `C=C(Nc1ccc(OCC)cc1)Nc1ccc(OCC)cc1`, the Potency entry in [1] is “inactive”.

Take `CC1(C)C[C@@H]1C(=O)N/C(=C\CCCCSC[C@H](N)C(=O)O)C(=O)O`: the Potency result in assay [1] was “inactive”.

Consider `CC[C@H]1OC(=O)[C@H](C)C(=O)[C@H](C)[C@@H](O[C@@H]2O[C@H](C)C[C@H](N(C)C)[C@H]2O)[C@](C)(OC)C[C@@H](C)C(=O)[C@H](C)[C@H]2N(CCCCn3cnc(-c4cccnc4)c3)C(=O)O[C@]12C`, for which the Potency result in [1] was “inactive”.

In the case of `C[C@H](O)[C@H](O)[C@H]1CNc2nc(N)[nH]c(=O)c2N1`, the Potency result in [1] is “inactive”.

On to `COc1cc(CNC(=O)CCCC/C=C/C(C)C)ccc1O`, for which the Potency entry in assay [1] is “inactive”.

With `Cc1c(Nc2ncccc2C(=O)O)cccc1C(F)(F)F`, the Potency result in assay [1], in assay [6], in assay [10], in assay [11], in [12] and in [13] was “inactive” throughout. Also, the Potency entry in assay [15], in assay [17], in assay [18], in assay [19] and in assay [20] was “inactive” throughout. Further, in [14], the Potency is 21.1 µM (active).

Take `CC(=O)c1ccc(OCC(=O)N2CCCCC2)cc1`: the Potency entry in [1], in [6], in [10], in assay [11], in assay [12] and in assay [13] was “inactive” each time. Moreover, the Potency result in assay [14], in assay [15], in assay [16], in [17], in assay [18] and in assay [19] was “inactive” in each case. For the same compound, the Potency entry in assay [20] is “inactive”.

`CCCCCCOc1ccccc1C(N)=O`: in assay [1], the Potency is 18.4 µM (active). Moreover, the Potency entry in assay [6], in [10], in [11], in assay [12], in assay [13] and in [15] was “inactive” throughout. Further, the Potency entry in assay [16], in [17], in assay [18], in [19] and in [20] was “inactive” each time.

With `O=C(OCc1ccccc1)c1ccccc1`, the Potency result in [1], in [6], in assay [10], in assay [11], in assay [12] and in assay [13] was “inactive” throughout. For the same compound, the Potency result in assay [14], in assay [15], in assay [16], in assay [17], in assay [18] and in [19] was “inactive” throughout. In addition, the Potency entry in assay [20] was “inactive”.
